A selection: hits, their analogues and other compounds. The true share with any hit is near 6.4%.
VP16 counter: counter-screen for ROR gamma inhibitors: Gal4-VP16 reporter. Drosophila S2 Gal4-VP16 UAS-luciferase, luminescence, 20 h. Potency, µM (doses to about 53.6 µM), for the others: at the top dose activity, negative = inhibition, usual class: inhibitors. hit rate 3.5% among 310,000. AID 2546;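 note: Gal4-VP16 expression switched on by copper sulfate through the metallothionein promoter; nearly all actives have a fitted effect of over 50% in size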
RORg inh: inhibitors of mouse ROR gamma transcriptional activity; hit rate 5.4% among 310,000; Potency, µM (doses to about 53.6 µM), without a hit: at the highest dose activity change, negative = inhibition, most hits filed as inhibitors; Drosophila S2 Gal4-RORgamma UAS-luciferase reporter, 20 h; P51450; note: nearly all actives have a fitted effect of over 60% in size
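Compounds are pin-transferred onto Drosophila Schneider cells expressing a copper-inducible Gal4–ROR gamma transactivation domain fusion. After 1 hr, copper sulfate is added to 700 uM final; luciferase is read 20 hr later.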
KinaseGlo FLuc: counter-screen: inhibitors of Kinase-Glo firefly luciferase. hit rate 0.28% among 200,000. Q27757. Potency, µM (highest dose often 38.3 µM), without a hit: top-dose activity change, negative = inhibition, actives largely listed as inhibitors. Kinase-Glo luciferase, ATP luminescence, 8 min. AID 1379; note: nearly all actives have a fitted effect of over 60% in size
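Compound is pinned into ATP-containing buffer (10 uM ATP, imidazole pH 7.2, 7 mM MgCl2). Kinase-Glo luciferase reagent is then added. Light output is recorded following an 8-min room-temperature incubation.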
* marks the source's active call; other numbers are inactive results; ? = inconclusive; / = not tested or not shown; [ ] = dose if it differs, or a comment. Calls come from the whole dose curve; as a rule, active = well fitted curve in the direction sought with a large enough effect; inconclusive = small, poorly fitted or top-dose-only effect, or another doubt; inactive = no such curve, though single readings can be large; an effect the other way counts as inactive or inconclusive. % is set by controls: 0 for no effect and ±100 for the full control effect; potency is the fitted concentration of half-maximal effect.

SMILES	VP16 counter	RORg inh	KinaseGlo FLuc
CCN(CC)C(=O)CSc1n[nH]c(=O)n1CCc1ccccc1	8%	6%	/
Cc1ccc(O)c(C(=O)CC(=O)c2ccc(C(C)(C)C)cc2)c1	5µM*	5.6µM*	/
CN(C)c1nc(=S)nc(NCc2ccccc2)[nH]1	-7%[10 µM]	25%	-2%
Cc1cc(C(=O)CSc2nc3ccccc3[nH]2)c(C)n1C	-30%	?	-1%
O=C(CCC(=O)N1CCN(c2ccccn2)CC1)Nc1nnc(C(F)(F)F)s1	6%	34%	/
CCn1ccnc1CN(C)Cc1cn[nH]c1-c1ccc(OC)c(F)c1	3%	23%	/
COc1ccc(N2CCN(C(=O)CN(C)S(=O)(=O)c3cnc[nH]3)CC2)cc1	-8%	-19%	14%
Cc1ccc2[nH]c(=O)c(NC(N)=S)nc2c1	?	11µM*	4%
C=CCN=C1NN=C(c2ccc3c(c2)OCCO3)CS1	5.6µM*	4.5µM*	10µM*
Cc1ccccc1OCCCCn1c(CO)nc2ccccc21	-4%[10 µM]	-37%	-2%
CCOC(=O)c1cc(C)sc1NC(=O)CN1CCN(C(=O)C2CCCO2)CC1 (centres undefined)	-5%	-39%	/
Cc1c(Br)c(=O)oc2c(Br)c(O)c(O)cc12	-20%	5µM*	0%
Cc1ccc(S(=O)(=O)n2cnc(C)c2)cc1	-3%	0%	/
S=C(NCCCc1ccccc1)Nc1ccccc1	4µM*	16µM*	/
CCc1nc(N2CCCCC2C(=O)O)c2oc3ccccc3c2n1 (centres undefined)	3%	22%	/
COc1ccc(/C=C/C(=O)c2ccccc2)cc1Cn1nnc2ccccc21	?	?	-1%
CC(NC(=S)Nc1ccc(Cl)cc1)C(c1ccccc1)N1CCOCC1 (centres undefined)	6.3µM*	6.3µM*	-1%
Cc1ccc(NC2CCCN(C(=O)CCN3CCOCC3)C2)cc1C (centres undefined)	?	-11%	/
COc1cccc(/C=N/NC(=O)c2cc3c(OC)ccc(OC)c3[nH]2)c1O	2.8µM*	1.6µM*	/
C(=N\NC(=Nc1ccccc1)c1ccccn1)/c1ccccn1	3.2µM*	3.2µM*	-1%
COc1ccc(C(=O)NCCSCc2ccc(C)cc2)cc1	-1%	8%	-1%
Cc1ccnc(N/C=C(/NC(=O)c2ccccc2)C(=O)N/N=C\c2ccc(Cl)cc2)n1	-7%	-1%	/
CCCOc1ccc(C(=O)NC(=S)NCc2cccnc2)cc1	13µM*	?	1%
C=CCn1c(SCC(=O)NC(=O)c2cccn2C)nc2ccccc2c1=O	-5%	1%	4%
COC(c1ccccc1)c1nnc(CCC(=O)N(C)Cc2cccc(-n3cccn3)c2)o1 (centres undefined)	?	?	-3%
SMILES	VP16 counter	RORg inh	KinaseGlo FLuc
COc1ccc(C2SCCN2C(=S)Nc2cccc(Cl)c2)cc1 (centres undefined)	?	?	-2%
COc1ccccc1CNC(=O)CC(C)c1ccccc1 (centres undefined)	-5%	16%	/
CC(CC(=O)Nc1nccs1)c1ccccc1 (centres undefined)	-11%	-41%	/
Nc1nc2c(c(=O)[nH]1)N[C@H](CCNc1ccc(C(=O)O)cc1)CN2	/	/	-6%[7.66 µM]
CCc1ccc(NC(=O)Nc2cccc(OC)c2)cc1	?	10%	-2%
O=C(Nc1nncs1)c1cc(S(=O)(=O)N2CCOCC2)ccc1Cl	1%	-15%	/
CCOC(=O)c1c(C)[nH]c(C(=O)OC/C(O)=C(\C#N)c2nc3ccccc3[nH]2)c1C	?	?	2%
CCn1cc(C(=O)O)c(=O)c2cnc(N3CCN(C(=S)NC(=O)c4ccccc4)CC3)nc21	1%	2.5µM*	/
Cc1cc([N+](=O)[O-])c(C)c(Br)c1C	/	/	0%[7.66 µM]
Cc1ccc(C)c(C(=O)CSc2nnnn2C(C)C)c1	-3%[0.365 µM]	22%	1%
Oc1ccc(N=Nc2ccccc2)o1	16µM*	?	/
C=CCNC(=S)/N=c1/scc(C)n1C	-1%	?	-1%
Nc1[nH]nc2nc3ccccc3cc12	-17%	16%	1%
CC1CCCCN1CC(=O)c1c(N)n(Cc2ccccc2)c(=O)n(C)c1=O (centres undefined)	2%	25%	-1%
O=[N+]([O-])c1ccc(/C=N/Nc2nc3ccccc3o2)cc1	-4%	-24%	/
C/C(=N\NC(=O)c1ccccc1O)c1ccc(Br)s1	2µM*	2µM*	-28%
Cc1cccc(C(=O)NNC(=O)C(=O)NC(C)(C)C)c1	-2%	13µM*	-3%

Screens deposited in PubChem by National Center for Advancing Translational Sciences (NCATS).
